# Test results as given in PubChem BioAssay AID463173 (ICCB-Longwood Screening Facility, Harvard Medical School, 2010).
# Screen size: about 52,000 compounds; about 4,300 (8.3%) were called active. No stated cut-off is given here; in the data, active means survival mostly below about 52% (no sharp cut-off); inactive means mostly above about 56%. For the sample, actives were picked, then their nearest neighbours and some compounds at random.
# System: DeltatarO mutant
# Test: S. aureus survival, RN4220 and DeltatarO strains – OD600, teichoic acid synthesis inhibitors, primary screen (AID 463173)
# Settings: S. aureus RN4220 wild type/DeltatarO growth, OD600, 18 h, active compounds read low, screened at 18.75 µg/mL (by protocol)
row,Structure (SMILES),survival
1,COc1cccc2c1ncc1c(-c3ccc(C)cc3)nn(-c3cccc([N+](=O)[O-])c3)c12,87% (inactive)
2,COCCN1C(=O)c2oc3cc(C)cc(C)c3c(=O)c2C1c1cccc(O)c1 (stereo not drawn),71% (inactive)
3,COc1ccccc1Cc1nc2ccccc2nc1SCC(=O)Nc1cc(Cl)ccc1OC,73% (inactive)
4,COc1ccc(-c2noc(COc3cc(C)c(Br)c(C)c3)n2)cc1OC,60% (inactive)
5,O=C(O)c1c2c(nc3ccc(S(=O)(=O)N4CCC(C(=O)NCc5ccc(Cl)cc5)CC4)cc13)CCCC2,90% (inactive)
6,Cc1nnc(NC(=O)C(C)N2CCCC2)s1 (stereo not drawn),97% (inactive)
7,O=C(Nc1ccc2nc(SCC(=O)N3CCOCC3)sc2c1)c1ccc(Cl)cc1,68% (inactive)
8,Cc1ccc2cccc(NC(=O)c3ccc(-c4cccc([N+](=O)[O-])c4)o3)c2n1,67% (inactive)
9,COc1ccccc1CC(=O)Nc1ccc2nc(Nc3cccc(Cl)c3)cc(C)c2c1,144% (inactive)
10,Cc1ccccc1NC(=O)Cn1c(SCC(=O)Nc2ccc(F)cc2)nc2ccccc21,95% (inactive)
11,CC1CCCN(S(=O)(=O)c2cc(C(=O)NCCc3ccccc3)n(C)c2)C1 (stereo not drawn),73% (inactive)
12,Cc1ccc(NC(=O)c2nc(S(C)(=O)=O)ncc2N(Cc2ccco2)Cc2ccco2)cc1,44% (inactive)
13,CC(C)C12CN3CC(C(C)C)(CN(C1)C3c1ccc(OCc3ccccc3)cc1)C2=O (stereo not drawn),85% (inactive)
14,CCOc1ccc(-n2c(=O)c3c(C)c(C)sc3n(Cc3c(F)cccc3Cl)c2=O)cc1,96% (inactive)
15,CSc1ccc(CNC(=O)CCn2ccc3cc(S(=O)(=O)N4CCCC4)ccc32)cc1,100% (inactive)
16,CC1Cc2ccccc2N1S(=O)(=O)c1nnc(NC(=O)c2cccc(F)c2)s1 (stereo not drawn),6% (active)
17,COc1ccc(/C=C/C(=O)Nc2nc3n(n2)C(c2ccc(F)cc2)C=C(c2ccccc2)N3)cc1 (stereo not drawn),42% (active)
18,CCN(CC)C(=O)Cn1cc(SCC(=O)Nc2ccccc2C)c2ccccc21,74% (inactive)
19,CC(=O)c1ccc(N2CCN(S(=O)(=O)c3ccc4[nH]c5c(c4c3)CCCC5)CC2)cc1,64% (inactive)
20,COc1ccccc1NC(=O)c1cc2c(C)nn(-c3ccccc3)c2s1,0% (active)
21,Cc1noc(C)c1S(=O)(=O)Nc1ccc(C(=O)Nc2ccc(C(C)C)cc2)cc1,52% (active)
22,Cc1cc(Nc2ccccc2F)n2nc(Cc3ccc(Cl)cc3)nc2n1,44% (active)
23,CCn1cc(C(=O)NC(C)c2ccccc2)c(=O)c2cc(S(=O)(=O)N3CCc4ccccc4C3)ccc21 (stereo not drawn),80% (inactive)
24,COc1ccccc1NC(=O)c1cn(-c2ccccc2)nc1-c1ccccc1,95% (inactive)
25,COc1ccc(Cl)cc1NC(=O)N1CCC(CN2CCc3ccccc3C2)CC1,109% (inactive)
26,CCCCOCc1cc(CN2CCN(c3cccc(Cl)c3)CC2)c(O)c2ncccc12,83% (inactive)
27,CCC(=O)N1CCc2cc(S(=O)(=O)NCCC(=O)NC(C)c3ccccc3)ccc21 (stereo not drawn),85% (inactive)
28,CC(C)S(=O)(=O)c1oc(-c2ccc(F)cc2)nc1S(=O)(=O)c1ccccc1,33% (active)
